Laboratory results reported in PubChem BioAssay (Tox21).
Results filed as inconclusive are left out. Entries that show only a call come without a potency. Unmarked numbers belong to inactive results. Calls of active or inactive are those of the source. The call rests on the fitted dose curve; in most records, active means well fitted curve in the direction sought with a large enough effect in the repeat runs; inconclusive means weak or mixed curves; inactive means no such curve, though single readings can be large; an effect the other way counts as inactive or inconclusive.

Assay: A CellTox Green Cytotoxicity Assay to monitor cytotoxicity in HepG2 cells - 40 hour (AID 1224879); further: nearly all actives have a fitted effect of over 40% in size; further: potency means the concentration at half of the fitted maximal effect
Conditions: CellTox Green fluorescence; series mostly up to 76.8 µM
Method in brief: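 Measurements at 0, 8, 16, 24, 32 and 40 h of treatment captured CellTox Green fluorescence in HepG2 cells that had been co-plated with reagent and preincubated 5 h at 37 C/5% CO2.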
In the case of C=CC(=O)OCCCCCCCCCC, the Potency is reported as “inactive”.
In the case of O=C(O)c1ccc2c(c1)nc(C(=O)NC1CCN(C3CC3)CC1)n2Cc1cc(-c2ccc(Cl)s2)on1, the cytotoxicity increase is reported as -6.87% [at 15.8 µM].
In the case of CC(COc1ccccc1)NC(C)C(O)c1ccc(O)cc1 (configuration not stated), the Potency is reported as “inactive”.
For Clc1nc2ccccc2nc1Cl, the Potency was “inactive”.
For CCCCCCCCCCCC(=O)OCC, the Potency was “inactive”.
For CCCOC(C)=O, the Potency was “inactive”.
With Cc1c(-c2cccnc2)c2ccccc2n1CCCCC(=O)O the Potency was “inactive”.
For CCC(=O)O[C@@H]1C[C@H]2CC[C@]1(C)C2(C)C, the Potency was “inactive”.
In the case of O=[N+]([O-])c1cccc(I)c1, the Potency is reported as “inactive”.
For O=C(O)c1c2ccccc2cc2ccccc12, the Potency was “inactive”.
In the case of O=C(O)c1cccnc1Nc1cccc(C(F)(F)F)c1, the Potency is reported as “inactive”.
For Cc1ccc2ccccc2c1[N+](=O)[O-], the Potency was “inactive”.
With O=c1c2ccccc2oc2ccccc12 the Potency was “inactive”.
With CC(=O)c1ccc(Cl)c(Cl)c1Cl the Potency was “inactive”.
In the case of CCc1cnc(C(=O)O)c(C(=O)O)c1, the Potency is reported as “inactive”.
In the case of C=CC(O)CCCCC (configuration not stated), the Potency is reported as “inactive”.
In the case of Cc1nc2sccn2c(=O)c1CCN1CCC(=C(c2ccc(F)cc2)c2ccc(F)cc2)CC1, the Potency is reported as “inactive”.
With C=C(C)C(=O)OCCCCCCCCCCOC(=O)C(=C)C the Potency was “inactive”.
In the case of C=CC(=O)NC(C)(C)C, the Potency is reported as “inactive”.
In the case of COc1ccc(C(=O)Nc2ccccc2)cc1[N+](=O)[O-], the Potency is reported as “inactive”.
For Sc1nc(S)nc(S)n1, the Potency was “inactive”.
For CCCc1ccc(OC)cc1, the Potency was “inactive”.
With CC(C)CC(C)(C)C the Potency was “inactive”.
With CC1=C(C)C(=O)C(CCCCC#CCCCC#CCO)=C(C)C1=O the Potency was “inactive”.
In the case of C(/C=C/C=C/Nc1ccccc1)=Nc1ccccc1, the Potency is reported as “inactive”.
For OCC(O)c1ccccc1 (configuration not stated), the Potency was “inactive”.
For CO[C@@H]1[C@@H](O[C@@H]2O[C@H](C)[C@@H](O[C@H]3C[C@@](C)(O)[C@@H](O)[C@H](C)O3)[C@H](N(C)C)[C@H]2O)[C@@H](CC=O)C[C@@H](C)[C@@H](O[C@@H]2CC[C@H](N(C)C)[C@@H](C)O2)/C=C/C=C/C[C@@H](C)OC(=O)C[C@H]1OC(C)=O, the Potency was “inactive”.
With O=C1c2ccccc2C(=O)C1c1ccc2ccccc2n1 the Potency was “inactive”.
For CC(=O)Nc1ccccc1O, the Potency was “inactive”.
For O=C(OCCN1CCOCC1)c1cccnc1Nc1cccc(C(F)(F)F)c1, the Potency was “inactive”.
For Oc1ccc(Oc2ccccc2)cc1, the Potency was 36.9 µM (active).
In the case of C=C[Si](OCC)(OCC)OCC, the Potency is reported as “inactive”.
For O=[N+]([O-])c1ccccc1CCO, the Potency was “inactive”.
With O=C(Cl)c1cc(Cl)cc(Cl)c1 the Potency was “inactive”.
In the case of CCC1=C(C)CN(C(=O)NCCc2ccc(S(=O)(=O)NC(=O)NC3CCC(C)CC3)cc2)C1=O (configuration not stated), the Potency is reported as “inactive”.
In the case of CCCCCC1CCC(=O)O1 (configuration not stated), the Potency is reported as “inactive”.
For CCOc1cc(OCC)c(C(C)=O)cc1OCC, the Potency was “inactive”.

Assay: qHTS RealTime-Glo MT Cell Viability Assay in HEK293 cells - 0 hour (AID 1224880); further: top concentration of the series differs between compounds; nearly all actives have a fitted effect of over 45% in size
Conditions: RealTime-Glo luminescence; series mostly up to 76.8 µM
Method in brief: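 HEK293 + NanoLuc + prosubstrate, 600 cells/well; 5 h, 37 C/5% CO2; compound 23 nL in DMSO by pintool; 37 C; luminescence read at 0, 8, 16, 24, 32 and 40 h time points.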
In the case of C=CC(=O)OCCCCCCCCCC, the Potency is reported as “inactive”.
In the case of CC(COc1ccccc1)NC(C)C(O)c1ccc(O)cc1 (configuration not stated), the Potency is reported as “inactive”.
In the case of CCCCCCCCCCCC(=O)OCC, the Potency is reported as “inactive”.
For CCCN(C1CCN(C(=O)C2CCNCC2)CC1)[C@@H]1CCc2ccc(OC)cc2C1, the Potency was “inactive”.
With CCCOC(C)=O the Potency was “inactive”.
In the case of CCC(=O)O[C@@H]1C[C@H]2CC[C@]1(C)C2(C)C, the Potency is reported as “inactive”.
For O=[N+]([O-])c1cccc(I)c1, the Potency was “inactive”.
In the case of O=C(O)c1c2ccccc2cc2ccccc12, the Potency is reported as “inactive”.
For O=C(O)c1cccnc1Nc1cccc(C(F)(F)F)c1, the Potency was “inactive”.
For Cc1ccc2ccccc2c1[N+](=O)[O-], the Potency was “inactive”.
With O=c1c2ccccc2oc2ccccc12 the Potency was “inactive”.
With CC(=O)c1ccc(Cl)c(Cl)c1Cl the Potency was “inactive”.
For CCc1cnc(C(=O)O)c(C(=O)O)c1, the Potency was “inactive”.
With C=CC(O)CCCCC (configuration not stated) the Potency was “inactive”.
In the case of COc1cccc([C@H](O)C2CCN(CCc3ccc(F)cc3)CC2)c1OC, the Potency is reported as “inactive”.
With C=C(C)C(=O)OCCCCCCCCCCOC(=O)C(=C)C the Potency was “inactive”.
With C=CC(=O)NC(C)(C)C the Potency was “inactive”.
With COc1ccc(C(=O)Nc2ccccc2)cc1[N+](=O)[O-] the Potency was “inactive”.
For Sc1nc(S)nc(S)n1, the Potency was “inactive”.
In the case of CCCc1ccc(OC)cc1, the Potency is reported as “inactive”.
For CC1=C(C)C(=O)C(CCCCC#CCCCC#CCO)=C(C)C1=O, the Potency was “inactive”.
For C(/C=C/C=C/Nc1ccccc1)=Nc1ccccc1, the Potency was “inactive”.
For OCC(O)c1ccccc1 (configuration not stated), the Potency was “inactive”.
In the case of CO[C@@H]1[C@@H](O[C@@H]2O[C@H](C)[C@@H](O[C@H]3C[C@@](C)(O)[C@@H](O)[C@H](C)O3)[C@H](N(C)C)[C@H]2O)[C@@H](CC=O)C[C@@H](C)[C@@H](O[C@@H]2CC[C@H](N(C)C)[C@@H](C)O2)/C=C/C=C/C[C@@H](C)OC(=O)C[C@H]1OC(C)=O, the Potency is reported as “inactive”.
With O=C(OCCN1CCOCC1)c1cccnc1Nc1cccc(C(F)(F)F)c1 the Potency was “inactive”.
With C=C[Si](OCC)(OCC)OCC the Potency was “inactive”.
In the case of O=[N+]([O-])c1ccccc1CCO, the Potency is reported as “inactive”.
In the case of O=C(Cl)c1cc(Cl)cc(Cl)c1, the Potency is reported as “inactive”.
For CCCCCC1CCC(=O)O1 (configuration not stated), the Potency was “inactive”.
In the case of CCOc1cc(OCC)c(C(C)=O)cc1OCC, the Potency is reported as “inactive”.

Assay: A CellTox Green Cytotoxicity Assay to monitor cytotoxicity in HEK293 cells - 32 hour (AID 1224881); further: nearly all actives have a fitted effect of over 40% in size
Conditions: CellTox Green fluorescence; series mostly up to 76.8 µM
Method in brief: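 Tox21 screen in HEK293: membrane-impermeant cyanine dye fluoresces on binding dead-cell DNA; compound pinned 5 h post-seeding, plates held at 37 C, signal read repeatedly through 40 h.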
In the case of C=CC(=O)OCCCCCCCCCC, the Potency is reported as “inactive”.
Work on O=C(O)c1ccc2c(c1)nc(C(=O)NC1CCN(C3CC3)CC1)n2Cc1cc(-c2ccc(Cl)s2)on1 yielded a cytotoxicity increase of 1.64% [at 15.8 µM].
In the case of CC(COc1ccccc1)NC(C)C(O)c1ccc(O)cc1 (configuration not stated), the Potency is reported as “inactive”.
For Clc1nc2ccccc2nc1Cl, the Potency was “inactive”.
For CCCCCCCCCCCC(=O)OCC, the Potency was “inactive”.
With CCCOC(C)=O the Potency was “inactive”.
With Cc1c(-c2cccnc2)c2ccccc2n1CCCCC(=O)O the Potency was “inactive”.
For CCC(=O)O[C@@H]1C[C@H]2CC[C@]1(C)C2(C)C, the Potency was “inactive”.
With O=C(O)c1cccnc1Nc1cccc(C(F)(F)F)c1 the Potency was “inactive”.
For Cc1ccc2ccccc2c1[N+](=O)[O-], the Potency was “inactive”.
For CCc1cnc(C(=O)O)c(C(=O)O)c1, the Potency was “inactive”.
In the case of C=CC(O)CCCCC (configuration not stated), the Potency is reported as “inactive”.
For COc1cccc([C@H](O)C2CCN(CCc3ccc(F)cc3)CC2)c1OC, the Potency was “inactive”.
For Cc1nc2sccn2c(=O)c1CCN1CCC(=C(c2ccc(F)cc2)c2ccc(F)cc2)CC1, the Potency was “inactive”.
In the case of C=C(C)C(=O)OCCCCCCCCCCOC(=O)C(=C)C, the Potency is reported as “inactive”.
With C=CC(=O)NC(C)(C)C the Potency was “inactive”.
With Sc1nc(S)nc(S)n1 the Potency was “inactive”.
With CCCc1ccc(OC)cc1 the Potency was “inactive”.
With CC1=C(C)C(=O)C(CCCCC#CCCCC#CCO)=C(C)C1=O the Potency was “inactive”.
In the case of C(/C=C/C=C/Nc1ccccc1)=Nc1ccccc1, the Potency is reported as “inactive”.
In the case of OCC(O)c1ccccc1 (configuration not stated), the Potency is reported as “inactive”.
In the case of CO[C@@H]1[C@@H](O[C@@H]2O[C@H](C)[C@@H](O[C@H]3C[C@@](C)(O)[C@@H](O)[C@H](C)O3)[C@H](N(C)C)[C@H]2O)[C@@H](CC=O)C[C@@H](C)[C@@H](O[C@@H]2CC[C@H](N(C)C)[C@@H](C)O2)/C=C/C=C/C[C@@H](C)OC(=O)C[C@H]1OC(C)=O, the Potency is reported as “inactive”.
In the case of CC(=O)Nc1ccccc1O, the Potency is reported as “inactive”.
For O=C(OCCN1CCOCC1)c1cccnc1Nc1cccc(C(F)(F)F)c1, the Potency was “inactive”.
With C=C[Si](OCC)(OCC)OCC the Potency was “inactive”.
With O=[N+]([O-])c1ccccc1CCO the Potency was “inactive”.
For O=C(Cl)c1cc(Cl)cc(Cl)c1, the Potency was “inactive”.
For CCC1=C(C)CN(C(=O)NCCc2ccc(S(=O)(=O)NC(=O)NC3CCC(C)CC3)cc2)C1=O (configuration not stated), the Potency was “inactive”.
For CCCCCC1CCC(=O)O1 (configuration not stated), the Potency was “inactive”.
For CCOc1cc(OCC)c(C(C)=O)cc1OCC, the Potency was “inactive”.
